Shown are actives, neighbours in structure and some others; about 6.8% of the full set was active somewhere.
Cy5 interf NS3h: Cy5 fluorescence quenchers or enhancers, artefact control for HCV NS3 helicase inhibitor project, biochemical, ChemBridge library, Cy5 readout; AID 720488, 2013; fluorescence interference ratio at 100 µM; hit rate 6% among 16,000; Cy5-dT15 DNA with NS3h, fluorescence interference; actives lie on both sides; signal over control mean, under 1 quenches;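 active = compound fluorescence over control fluorescence at most 0.8, a quencher, or at least a set upper limit, an enhancer; inactive = ratio between 0.8 and the set upper limit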
NS3h inh CB: HCV NS3 helicase inhibitors, primary screen, biochemical, fluorescence polarization, ChemBridge library; inhibition, % at 100 µM; NS3h Cy5-dT15 DNA binding; Hepatitis C virus NS3 helicase; hit rate 1.6% among 16,000;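 active = inhibition above the average over every tested compound plus 3 SD, cut at about 40% in these data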
An asterisk follows results filed as active.

SMILES	Cy5 interf NS3h	NS3h inh CB
Cc1cc(/C=N\O)c(C)n1-c1ccccc1	0.968	12.9
Cc1ccc(NC(=O)C(=O)NCCc2ccccc2)cc1C	0.963	1.4
CCOc1ccc(C(=O)Nc2cc(Cl)cc(Cl)c2)cc1[N+](=O)[O-]	0.941	-7.2
O=C1NC(=O)/C(=C/c2ccccc2OCc2ccccc2Cl)S1	1.07	11.8
COc1ccc(N)cc1-n1c(C)ccc1C	0.405*	3.7
O=C1NC(=O)N(c2ccccc2)C(=O)/C1=C\c1ccc(-c2ccc([N+](=O)[O-])cc2Cl)o1	0.817	-3.4
O=C(NCCSc1ccccn1)c1cccc(Cl)c1	1.02	-9.4
O=C(Nc1ccc(S(=O)(=O)Nc2ncccn2)cc1)c1cccc(Br)c1	1.07	15.7
O=C(Cc1ccccc1)Nc1ccc2oc(-c3ccc(Cl)cc3Cl)nc2c1	1.25*	-36.0
COc1ccccc1OCCOc1ccc(Br)cc1/C=c1\sc2nc3ccccc3n2c1=O	1.05	1.3
Brc1ccccc1-c1nc2ccccc2[nH]1	0.974	0.3
O=C(Nc1ccc(S(=O)(=O)NC(=O)C2CCCCC2)cc1)c1cccc(Br)c1	0.587*	-1.5
COc1ccc(N(CC(=O)Nc2ccc(Br)cc2)S(C)(=O)=O)cc1	1.03	6.0
CCCS(=O)(=O)c1c(S(=O)(=O)CCC)c2c(N)cccn2c1C(=O)c1ccc(OC)cc1	0.661*	17.7
CCOc1ccc(-n2nc3ccc(NC(=O)c4ccc(Cl)cc4)cc3n2)cc1	0.642*	15.2
Cc1cccc(OCCOc2ccc(/C=C3/SC(=S)N(C)C3=O)cc2)c1	1.1	-0.6
CN(C)/C(=N\OC(=O)c1ccc([N+](=O)[O-])cc1)c1nonc1N	0.67*	18.6
N#Cc1ccc(C2N(Cc3ccccc3)CCN2Cc2ccccc2)cc1	0.997	9.7
COc1ccc(-c2cn3ccccc3n2)cc1Br	0.79*	10.6
c1ccc(NC2=Nc3cccc4cccc2c34)cc1	0.588*	23.5
O=C(O)CCCC(=O)Nc1ccccc1	0.891	-8.6
COC(=O)c1cc(C(=O)Nc2ccc(C(C)C)cc2)cc([N+](=O)[O-])c1	1.03	8.7
CCCCOc1ccc(C(=O)O/N=C(\c2ccncc2)c2ccc([N+](=O)[O-])cc2)cc1	0.747*	10.5
Cc1ccc(OCc2nc(-c3ccc(Cl)cc3)no2)c(Br)c1	1.08	6.8
COc1ccc(C2CC(C(F)(F)F)n3ncc(C(=O)N(C)Cc4ccccc4)c3N2)cc1OC (stereo unspecified)	0.598*	27.6
SMILES	Cy5 interf NS3h	NS3h inh CB
C/C(=N/N=C1\NC(=O)C(CC(=O)Nc2ccccc2C)S1)c1ccc(F)cc1 (stereo unspecified)	1.05	2.1
CCOc1ccccc1NC(=O)c1ccc(C)c([N+](=O)[O-])c1	0.752*	18.0
Nc1nonc1-n1nnc(CN2CCOCC2)c1CN1CCOCC1	1.07	10.9
C=C(C)C(=O)Oc1ccc(N2C(=O)CCC2=O)cc1	1.05	4.3
CCOc1ccc(C(=O)N2CC(C)OC(C)C2)cc1OCC (stereo unspecified)	1.05	-1.8
COc1ccc2oc(=O)c(C(=O)Nc3cc(Cl)ccc3OC)cc2c1	1.03	-1.0
Cc1onc(-c2ccccc2Cl)c1C(=O)Nc1ccc(O)c(C(=O)O)c1	1.03	-2.5
O=C(CN1C(=O)/C(=C/c2cccc(Br)c2)SC1=S)Nc1ccccn1	0.974	10.0
CCc1ccccc1NC(=O)CC1S/C(=N/N=C(C)\C=C\c2ccc(OC)cc2)NC1=O (stereo unspecified)	1.21*	-28.6
O=[N+]([O-])c1ccc(NCCNCCO)cc1	0.927	-12.6
CN(C)c1ccc(NC(=O)c2cc(Cl)ccc2Cl)cc1	0.985	44.8*
O=C(/C=C/c1ccc2c(c1)OCO2)n1cnc2ccccc21	1.03	-3.9
COc1ccc2c(oc(=O)c3ccccc32)c1C	0.96	16.1
Cc1ccc(C2CC(C(F)(F)F)n3ncc(C(=O)N(Cc4ccccc4)Cc4ccccc4)c3N2)cc1 (stereo unspecified)	0.942	8.3
CCCCNC(=O)/C(=C/c1ccc(C)o1)NC(=O)c1ccccc1	0.66*	16.8
O=C1Nc2ccc([N+](=O)[O-])cc2C1=Nc1ccc(-c2ccc(N=C3C(=O)Nc4ccc([N+](=O)[O-])cc43)cc2)cc1	0.77*	7.9

Bioassay records: PubChem BioAssay, Milwaukee Institute for Drug Discovery
